Laboratory results: paper PMC9911399, “Two distinct binding modes provide the RNA-binding protein RbFox with extraordinary sequence specificity”
Substitutions are numbered along the chain they refer to; changes in the protein carry UniProt numbers. The full ranking holds about 16,000 sequences; the median of “ka relative to ugcaugu” is about 0.096, and the highest 2% start at about 0.35. The entries come from a sample that favours the highest values as a whole.

T1: RBFOX1 RRM RbFoxmut (Fox-RRM*) (Homo sapiens, UniProt Q9NWB1 109-208, R118D;E147R;N151S;E152T)
T1 sequence: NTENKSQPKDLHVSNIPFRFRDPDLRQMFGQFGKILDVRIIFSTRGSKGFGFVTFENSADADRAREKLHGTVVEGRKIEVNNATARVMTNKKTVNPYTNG

B1: ACCUAUU (DNA:RNA)
RNA: GGGAGACCGGAAUUCAGAUUGUCCACCUAUUUUAAAUCCCGUCGUAGCCACCA
DNA 1: CAATCTGAATTCCGGTCTCCC
DNA 2: TGGTGGCTACGACGGGATT
B2: GCUCCGG (DNA:RNA)
RNA: B1 RNA with A25G, C27U, U28C, A29C, U30G, U31G
DNA 1: CAATCTGAATTCCGGTCTCCC
DNA 2: TGGTGGCTACGACGGGATT
B3: AUCUGAU (DNA:RNA)
RNA: B1 RNA with C26U, A29G, U30A
DNA 1: CAATCTGAATTCCGGTCTCCC
DNA 2: TGGTGGCTACGACGGGATT
B4: UCGGCUA (DNA:RNA)
RNA: B1 RNA with A25U, C27G, U28G, A29C, U31A
DNA 1: CAATCTGAATTCCGGTCTCCC
DNA 2: TGGTGGCTACGACGGGATT
B5: AAGGAAC (DNA:RNA)
RNA: B1 RNA with C26A, C27G, U28G, U30A, U31C
DNA 1: CAATCTGAATTCCGGTCTCCC
DNA 2: TGGTGGCTACGACGGGATT
B6: GCCACUG (DNA:RNA)
RNA: B1 RNA with A25G, U28A, A29C, U31G
DNA 1: CAATCTGAATTCCGGTCTCCC
DNA 2: TGGTGGCTACGACGGGATT
B7: AAGCCCU (DNA:RNA)
RNA: B1 RNA with C26A, C27G, U28C, A29C, U30C
DNA 1: CAATCTGAATTCCGGTCTCCC
DNA 2: TGGTGGCTACGACGGGATT
B8: CGAACAU (DNA:RNA)
RNA: B1 RNA with A25C, C26G, C27A, U28A, A29C, U30A
DNA 1: CAATCTGAATTCCGGTCTCCC
DNA 2: TGGTGGCTACGACGGGATT
B9: GCCGAGU (DNA:RNA)
RNA: B1 RNA with A25G, U28G, U30G
DNA 1: CAATCTGAATTCCGGTCTCCC
DNA 2: TGGTGGCTACGACGGGATT
B10: CUUGAUA (DNA:RNA)
RNA: B1 RNA with A25C, C26U, C27U, U28G, U31A
DNA 1: CAATCTGAATTCCGGTCTCCC
DNA 2: TGGTGGCTACGACGGGATT
B11: AGCGCUC (DNA:RNA)
RNA: B1 RNA with C26G, U28G, A29C, U31C
DNA 1: CAATCTGAATTCCGGTCTCCC
DNA 2: TGGTGGCTACGACGGGATT
B12: ACCCAAG (DNA:RNA)
RNA: B1 RNA with U28C, U30A, U31G
DNA 1: CAATCTGAATTCCGGTCTCCC
DNA 2: TGGTGGCTACGACGGGATT
B13: GUGUGAA (DNA:RNA)
RNA: B1 RNA with A25G, C26U, C27G, A29G, U30A, U31A
DNA 1: CAATCTGAATTCCGGTCTCCC
DNA 2: TGGTGGCTACGACGGGATT
B14: GUGAAUU (DNA:RNA)
RNA: B1 RNA with A25G, C26U, C27G, U28A
DNA 1: CAATCTGAATTCCGGTCTCCC
DNA 2: TGGTGGCTACGACGGGATT
B15: GUGAAUG (DNA:RNA)
RNA: B1 RNA with A25G, C26U, C27G, U28A, U31G
DNA 1: CAATCTGAATTCCGGTCTCCC
DNA 2: TGGTGGCTACGACGGGATT
B16: AAAUCUU (DNA:RNA)
RNA: B1 RNA with C26A, C27A, A29C
DNA 1: CAATCTGAATTCCGGTCTCCC
DNA 2: TGGTGGCTACGACGGGATT
B17: UGAGAAU (DNA:RNA)
RNA: B1 RNA with A25U, C26G, C27A, U28G, U30A
DNA 1: CAATCTGAATTCCGGTCTCCC
DNA 2: TGGTGGCTACGACGGGATT
B18: GCUUAUG (DNA:RNA)
RNA: B1 RNA with A25G, C27U, U31G
DNA 1: CAATCTGAATTCCGGTCTCCC
DNA 2: TGGTGGCTACGACGGGATT
B19: CCUACGU (DNA:RNA)
RNA: B1 RNA with A25C, C27U, U28A, A29C, U30G
DNA 1: CAATCTGAATTCCGGTCTCCC
DNA 2: TGGTGGCTACGACGGGATT
B20: CACCCGC (DNA:RNA)
RNA: B1 RNA with A25C, C26A, U28C, A29C, U30G, U31C
DNA 1: CAATCTGAATTCCGGTCTCCC
DNA 2: TGGTGGCTACGACGGGATT

molecular target: T1, RBFOX1 RRM RbFoxmut (Fox-RRM*); experiment: EMSA; HiTS-Eq, 1 nM pool, 10 min; buffer printed only for the single-RNA assays: 10 mM Tris pH 7.5, 150 mM NaCl, 3.4 mM EDTA, 0.001% NP-40, 30 C; details: tags: His6 N-terminal (pET28a); label: 5' 32P
Method in brief: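 Purified RbFox RRM (wild type or mutant) was equilibrated for 10 min in 50 µL with 1 nM of a 5′-radiolabelled pool of RNA with 7 randomized nucleotides, its flanks annealed to DNA oligonucleotides, across increasing protein concentrations. Free RNA was separated by 8% native PAGE, excised, reverse-transcribed, PCR-barcoded and sequenced on an Illumina HiSeq 2500. Relative association constants came from read-count changes of each variant against the control reaction, normalised to the cognate motif.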

Binder	binding signal
B1	0.107 KA relative to UGCAUGU
B2	0.0646 KA relative to UGCAUGU
B3	0.0592 KA relative to UGCAUGU
B4	0.106 KA relative to UGCAUGU
B5	0.057 KA relative to UGCAUGU
B6	0.101 KA relative to UGCAUGU
B7	0.0868 KA relative to UGCAUGU
B8	0.0626 KA relative to UGCAUGU
B9	0.123 KA relative to UGCAUGU
B10	0.134 KA relative to UGCAUGU
B11	0.0471 KA relative to UGCAUGU
B12	0.0886 KA relative to UGCAUGU
B13	0.132 KA relative to UGCAUGU
B14	0.118 KA relative to UGCAUGU
B15	1.45 KA relative to UGCAUGU
B16	0.0581 KA relative to UGCAUGU
B17	0.092 KA relative to UGCAUGU
B18	0.142 KA relative to UGCAUGU
B19	0.146 KA relative to UGCAUGU
B20	0.0852 KA relative to UGCAUGU
